Test results published in PubChem BioAssay (Tox21).
Where “and” joins values, the source holds several entries; their conditions need not be identical. Equal values may be shown once. Records with an inconclusive call do not appear. A call without a number means that no potency is given here. Calls of active or inactive are those of the source. Calls come from the whole dose curve; as a rule, active = well fitted curve in the direction sought with a large enough effect in the repeat runs; inconclusive = weak or mixed curves; inactive = no such curve, though single readings can be large; an effect the other way counts as inactive or inconclusive.

Tests used:
[1] = biological target: Cytochrome P450 2C9 (Homo sapiens) (UniProt P11712); experiment: Cytochrome P450 Family 2 Subfamily C Member 9 (CYP2C9) small molecule antagonists: luciferase reporter qHTS assay (AID 1671198)
Chain of Cytochrome P450 2C9 (Homo sapiens) (P11712 whole entry, looked up): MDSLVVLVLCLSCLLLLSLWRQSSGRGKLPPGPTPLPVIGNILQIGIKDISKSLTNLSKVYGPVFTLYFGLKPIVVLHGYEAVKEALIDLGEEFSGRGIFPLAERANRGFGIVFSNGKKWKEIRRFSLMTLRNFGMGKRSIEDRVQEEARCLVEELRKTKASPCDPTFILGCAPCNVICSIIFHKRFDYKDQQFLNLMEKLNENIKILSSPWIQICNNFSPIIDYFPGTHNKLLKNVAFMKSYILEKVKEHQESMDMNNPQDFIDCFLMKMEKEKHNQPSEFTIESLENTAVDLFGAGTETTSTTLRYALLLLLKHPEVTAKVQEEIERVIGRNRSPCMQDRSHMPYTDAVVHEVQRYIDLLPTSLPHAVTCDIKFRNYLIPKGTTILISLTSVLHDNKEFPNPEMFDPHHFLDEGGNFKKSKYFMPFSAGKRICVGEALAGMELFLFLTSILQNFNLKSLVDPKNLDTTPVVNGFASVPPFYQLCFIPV
How it was run: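 Enzyme-substrate mix preincubated with compound 10 min at room temperature; reaction started with NADPH regeneration solution, 1 h 37C. Luminescent luciferin product read after 20 min detection reagent.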

[2] = biological target: Cytochrome P450 1A2 (Homo sapiens) (UniProt P05177); experiment: Cytochrome P450 Family 1 Subfamily A Member 2 (CYP1A2) small molecule antagonists: luciferase reporter qHTS assay (AID 1671199)
Chain of Cytochrome P450 1A2 (Homo sapiens) (P05177 whole entry, looked up): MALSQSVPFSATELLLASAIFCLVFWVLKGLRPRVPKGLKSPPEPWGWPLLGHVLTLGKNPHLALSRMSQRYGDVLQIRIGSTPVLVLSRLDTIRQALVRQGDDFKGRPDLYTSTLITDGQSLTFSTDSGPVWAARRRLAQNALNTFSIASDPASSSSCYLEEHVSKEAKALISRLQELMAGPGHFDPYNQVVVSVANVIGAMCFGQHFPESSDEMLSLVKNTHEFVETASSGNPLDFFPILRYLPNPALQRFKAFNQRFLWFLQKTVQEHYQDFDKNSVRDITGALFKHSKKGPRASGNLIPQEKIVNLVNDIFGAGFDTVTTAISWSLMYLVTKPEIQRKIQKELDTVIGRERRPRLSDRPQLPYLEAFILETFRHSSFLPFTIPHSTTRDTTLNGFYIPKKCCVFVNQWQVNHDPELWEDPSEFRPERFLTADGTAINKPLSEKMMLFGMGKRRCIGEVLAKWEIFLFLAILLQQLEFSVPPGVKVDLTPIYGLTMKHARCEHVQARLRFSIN
How it was run: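 P450-Glo CYP1A2, 1536-well qHTS: enzyme/proluciferin substrate + cpd (DMSO), 10 min RT; NADPH regen, 1 h RT; detection reagent, 20 min; luminescence, RLU.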

[3] = biological target: Voltage-gated inwardly rectifying potassium channel KCNH2 (Homo sapiens) (UniProt Q12809); experiment: Human Ether-a-go-go-Related Gene (hERG) channel small molecule antagonists: fluorescence cell-based qHTS assay (AID 1671200)
Chain of Voltage-gated inwardly rectifying potassium channel KCNH2 (Homo sapiens) (Q12809 whole entry, looked up): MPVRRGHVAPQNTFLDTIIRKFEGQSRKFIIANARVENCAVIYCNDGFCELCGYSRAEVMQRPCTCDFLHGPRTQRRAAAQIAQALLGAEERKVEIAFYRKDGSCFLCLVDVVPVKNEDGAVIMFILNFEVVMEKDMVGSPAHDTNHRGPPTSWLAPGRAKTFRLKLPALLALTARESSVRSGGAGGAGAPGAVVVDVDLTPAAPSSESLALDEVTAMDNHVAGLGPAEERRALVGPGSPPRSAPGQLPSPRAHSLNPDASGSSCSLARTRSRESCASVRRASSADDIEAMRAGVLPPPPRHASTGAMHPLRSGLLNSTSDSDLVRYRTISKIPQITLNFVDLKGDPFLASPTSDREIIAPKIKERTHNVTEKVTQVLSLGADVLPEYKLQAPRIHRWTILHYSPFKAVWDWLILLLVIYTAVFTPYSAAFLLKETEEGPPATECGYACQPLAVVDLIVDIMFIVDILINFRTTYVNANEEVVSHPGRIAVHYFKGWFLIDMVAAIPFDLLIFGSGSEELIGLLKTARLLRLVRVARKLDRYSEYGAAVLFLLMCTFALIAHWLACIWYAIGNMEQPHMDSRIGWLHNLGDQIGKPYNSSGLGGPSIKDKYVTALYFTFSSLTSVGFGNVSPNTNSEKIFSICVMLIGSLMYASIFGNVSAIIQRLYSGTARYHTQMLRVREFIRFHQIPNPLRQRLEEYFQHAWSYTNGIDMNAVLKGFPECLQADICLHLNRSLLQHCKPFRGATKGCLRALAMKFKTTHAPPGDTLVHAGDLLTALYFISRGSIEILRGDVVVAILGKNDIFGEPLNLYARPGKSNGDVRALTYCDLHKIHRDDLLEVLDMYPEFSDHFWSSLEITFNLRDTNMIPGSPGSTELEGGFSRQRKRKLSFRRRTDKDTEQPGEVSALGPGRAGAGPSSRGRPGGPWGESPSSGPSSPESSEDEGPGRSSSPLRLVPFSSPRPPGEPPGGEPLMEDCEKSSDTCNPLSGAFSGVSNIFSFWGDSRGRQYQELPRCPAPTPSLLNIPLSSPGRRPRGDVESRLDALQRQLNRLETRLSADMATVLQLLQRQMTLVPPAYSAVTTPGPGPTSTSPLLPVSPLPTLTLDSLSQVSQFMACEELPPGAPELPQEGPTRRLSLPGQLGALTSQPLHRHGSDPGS
How it was run: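 hERG-U2OS cells plated overnight at 37 C, loaded with FluxOR II dye 1 h at RT in dark; after 10 min, thallium stimulus added. Fluorescence (480/540 nm) read kinetically for 2 min at 1 s intervals.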

[4] = biological target: Cytochrome P450 3A4 (Homo sapiens) (UniProt P08684); experiment: Cytochrome P450 Family 3 Subfamily A Member 4 (CYP3A4) small molecule antagonists: luciferase reporter qHTS assay (AID 1671201)
Chain of Cytochrome P450 3A4 (Homo sapiens) (P08684 whole entry, looked up): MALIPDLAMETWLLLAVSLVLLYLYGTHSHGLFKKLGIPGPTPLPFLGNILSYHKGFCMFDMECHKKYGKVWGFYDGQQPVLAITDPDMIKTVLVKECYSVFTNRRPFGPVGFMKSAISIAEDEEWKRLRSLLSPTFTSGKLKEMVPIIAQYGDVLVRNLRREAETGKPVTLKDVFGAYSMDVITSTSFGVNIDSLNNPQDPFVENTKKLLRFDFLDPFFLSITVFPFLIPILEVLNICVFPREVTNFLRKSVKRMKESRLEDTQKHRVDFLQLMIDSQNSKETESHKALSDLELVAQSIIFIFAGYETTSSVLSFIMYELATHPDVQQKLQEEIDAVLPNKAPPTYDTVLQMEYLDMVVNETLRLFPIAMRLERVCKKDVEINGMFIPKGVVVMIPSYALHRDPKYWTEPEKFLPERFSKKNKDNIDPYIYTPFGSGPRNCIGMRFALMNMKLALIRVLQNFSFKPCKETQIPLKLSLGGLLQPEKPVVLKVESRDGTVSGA
How it was run: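 P450-Glo CYP3A4 luminescent assay: compounds preincubated 10 min at room temperature with enzyme and proluciferin substrate, NADPH regeneration added, 1 h room-temperature reaction, stopped with luciferin detection reagent; luminescence read after 20 min. Ketoconazole positive control.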
Note: nearly all actives have a fitted effect of over 50% in size.
Potency is the fitted concentration of half-maximal effect.

Row | SMILES | Potency [1] | Potency [2] | Potency [3] | Potency [4]
1 | CCCCCCCCCCCCOCCOCCOCCOCCOCCOCCOCCOCCOCCO | 15.5 µM (active) | – | – | –
2 | Cc1nc2n(c(=O)c1CCN1CCC(c3noc4cc(F)ccc34)CC1)CCCC2 | inactive | – | – | –
3 | CN1CCN(Cc2cc(-c3ccc4[nH]c(=O)oc4c3)co2)[C@@H](c2ccc(F)cc2)C1 | inactive | inactive | – | –
4 | COc1ccc2cc1Oc1ccc(cc1)C[C@H]1c3c(cc4c(c3Oc3cc5c(cc3OC)CCN(C)[C@@H]5C2)OCO4)CCN1C | 30.9 µM (active) | inactive | 9.52 µM (active) | –
5 | CC[N+](CC)(CC)CCOC(=O)C(C1CCCC1)C1CCCC1 | inactive | – | – | –
6 | O=C1CCc2cc(OCCCCc3nnnn3C3CCCCC3)ccc2N1 | 12.3 µM (active) | inactive | inactive | –
7 | C#CC1(O)CC[C@H]2[C@@H]3CCC4=CCCC[C@@H]4[C@H]3CC[C@@]21C (stereo not given in full) | 7.1 µM (active) and 6.92 µM (active) | 39.9 µM (active) | – | –
8 | CCO[C@@H]1O[C@H](C(COCc2ccccc2)OCc2ccccc2)[C@H](OCc2ccccc2)[C@H]1O (stereo not given in full) | 8.71 µM (active) | inactive | inactive | –
9 | COc1ccc2c(c1)c(CC(=O)OC/C=C(\C)CC/C=C(\C)CCC=C(C)C)c(C)n2C(=O)c1ccc(Cl)cc1 | 17.4 µM (active) | 17.4 µM (active) | inactive | –
10 | CCCCC(CC)CN1CN(CC(CC)CCCC)CC(C)(N)C1 (stereo not given) | inactive | inactive | 2.68 µM (active) | –
11 | CCCC(=O)OCOC(=O)C1=C(C)NC(C)=C(C(=O)OC)C1c1cccc(Cl)c1Cl (stereo not given) | 2.19 µM (active) | – | – | –
12 | C#C[C@]1(O)CC[C@H]2[C@@H]3[C@H](C)CC4=C(CCC(=O)C4)[C@H]3CC[C@@]21C | 13.8 µM (active) | 24.5 µM (active) | inactive | –
13 | CC(=O)Oc1cc2c(s1)CCN(C(C(=O)C1CC1)c1ccccc1F)C2 (stereo not given) | 13.8 µM (active) | inactive | – | –
14 | CCCCN(CCCC)CC(O)c1cc(Cl)cc2c1-c1ccc(Cl)cc1/C2=C/c1ccc(Cl)cc1 (stereo not given) | 17.4 µM (active) | 16.2 µM (active) | 2.68 µM (active) | –
15 | CC(N=C(NC#N)Nc1ccncc1)C(C)(C)C (stereo not given) | 13.8 µM (active) | inactive | inactive | –
16 | c1ccc(C(O[C@@H]2CCCN(CCc3ccc4c(c3)OCO4)C2)c2ccccc2)cc1 | 17.8 µM (active) | 39.9 µM (active) | 0.977 µM (active) | –

Row | SMILES | Potency [1] | Potency [2] | Potency [3] | Potency [4]
17 | O=C1CCCCCCCCCCCCCCCO1 | inactive | inactive | inactive | –
18 | CCCCCCCC/C=C\CCCCCCCCN | 38.9 µM (active) | 12.9 µM (active) | inactive | –
19 | CC(C)(C)NSc1nc2ccccc2s1 | 16.2 µM (active) | 32.2 µM (active) | inactive | –
20 | CCCCC(CC)COC(=O)CCCCC(=O)OCc1ccccc1 (stereo not given) | 15.9 µM (active) | 56.4 µM (active) | inactive | –
21 | O=C(O)c1cc(O)c2ccccc2c1O | 15.9 µM (active) | 5.64 µM (active) | – | –
22 | CCN1C(=O)c2ccccc2C1Nc1ccc(OCCN2CCCCC2)cc1 (stereo not given) | inactive | inactive | inactive | –
23 | CCOC(=O)Cn1cccc1-c1nc(-c2ccc(OC)cc2)c(-c2ccc(OC)cc2)s1 | 3.89 µM (active) | inactive | inactive | –
24 | CCC(C)n1ncn(-c2ccc(N3CCN(c4ccc(OC[C@H]5CO[C@](Cn6cncn6)(c6ccc(Cl)cc6Cl)O5)cc4)CC3)cc2)c1=O (stereo not given in full) | 13.8 µM (active) | inactive | inactive | –
25 | Cc1cccc(C)c1NC(=O)c1ccc(N)cc1 | inactive | inactive | inactive | –
26 | CNC(=O)c1ccccc1Sc1ccc2c(/C=C/c3ccccn3)n[nH]c2c1 | 6.92 µM (active) | 2.75 µM (active) | inactive | –
27 | NC(=S)NC(N)=S | 7.96 µM (active) | 35.6 µM (active) | inactive | inactive
28 | CCCCCCCCCCCCCC[N+](C)(C)C | inactive | inactive | 13.3 µM (active) and 19.5 µM (active) and 21.3 µM (active) | inactive
29 | CCCCCC/C=C\CCCCCCCC(=O)O | 71 µM (active) | inactive | inactive | inactive
30 | CC1(C)CCC[C@]2(C)[C@H]3CC(=O)O[C@]3(C)CC[C@@H]12 | 39.9 µM (active) | 44.8 µM (active) | 38.9 µM (active) | 31.7 µM (active)
31 | OC[C@@H](O)[C@@H](O)CO | inactive | inactive | inactive | inactive
32 | O=C(O)CCN(C1(C(=O)NO)CCCC1)S(=O)(=O)c1ccc(Oc2ccc(F)cc2)cc1 | inactive | inactive | inactive | inactive
